Bioassay records from PubChem BioAssay.
SW480 rerep = induces DNA re-replication in SW480 colon adenocarcinoma cells; SW480 DNA re-replication, Hoechst DNA content imaging, 48 h; Potency, µM (series often up to 46.1 µM), inactives show top-dose re-replication activation, most hits filed as activators; actives 1.8% (n = 340,000); note: potency is the fitted concentration of half-maximal effect; % of control where 0% means no effect; nearly all actives have a fitted effect of over 55% in size
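Quantitative HTS format with DMSO vehicle controls; 48 hr drug incubation at 37 C, then 40 min Hoechst staining and scanning imager measurement at 405 nm excitation.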
BCR signal inh = chronic active BCR signaling inhibition; ABC-DLBCL IkBa-CBG/CBR reporter, luminescence ratio, 4 h; Potency, µM (series often up to 46.1 µM), for inactives: top-dose activity change, negative = inhibition, hits mostly inhibitors; actives 0.05% (n = 340,000); AID 493014; active = well fitted inhibition curve with a large enough effect in the signal ratio, with a control signal flat, not every such curve was filed as active; inconclusive = small, poorly fitted or top-dose-only effect, or effect the other way, or a change in a side signal; the % refers to the signal ratio;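 note: potency is the fitted concentration of half-maximal effect; plate controls were basal doxycycline-induced cells for no effect and cells given 10 µM MG132 for full effect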
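TMD8 human ABC-DLBCL cells with doxycycline-inducible IκBα–green luciferase fusion and unfused red luciferase, in 0.5% FBS medium; compounds up to 46 uM, 4 h at 37C. Green/red luminescence ratio, filter-overlap corrected, fitted to concentration-response curves.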
Gal4-VP16 FLuc = counter-screen for ROR gamma inhibitors: Gal4-VP16 reporter | Drosophila S2 Gal4-VP16 UAS-luciferase, luminescence, 20 h | Potency, µM (doses to about 53.6 µM), for the others: at the top dose activity, negative = inhibition, most hits filed as inhibitors | actives 3.5% (n = 310,000);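 note: Gal4-VP16 expression switched on by copper sulfate through the metallothionein promoter; potency is the fitted concentration of half-maximal effect; % is set by controls: 0 for no effect and ±100 for the full control effect; nearly all actives have a fitted effect of over 50% in size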
RORg inh = ROR gamma (mouse) transcription inhibition; Drosophila S2 Gal4-RORgamma UAS-luciferase reporter, 20 h; P51450; Potency, µM (titrated, usually from 53.6 µM), for the others: at the top dose activity change, negative = inhibition, most hits filed as inhibitors; actives 5.4% (n = 310,000); note: potency is the fitted concentration of half-maximal effect; % is set by controls: 0 for no effect and ±100 for the full control effect; nearly all actives have a fitted effect of over 60% in size
Target sequence (P51450 whole entry, looked up, the tested form may be a part): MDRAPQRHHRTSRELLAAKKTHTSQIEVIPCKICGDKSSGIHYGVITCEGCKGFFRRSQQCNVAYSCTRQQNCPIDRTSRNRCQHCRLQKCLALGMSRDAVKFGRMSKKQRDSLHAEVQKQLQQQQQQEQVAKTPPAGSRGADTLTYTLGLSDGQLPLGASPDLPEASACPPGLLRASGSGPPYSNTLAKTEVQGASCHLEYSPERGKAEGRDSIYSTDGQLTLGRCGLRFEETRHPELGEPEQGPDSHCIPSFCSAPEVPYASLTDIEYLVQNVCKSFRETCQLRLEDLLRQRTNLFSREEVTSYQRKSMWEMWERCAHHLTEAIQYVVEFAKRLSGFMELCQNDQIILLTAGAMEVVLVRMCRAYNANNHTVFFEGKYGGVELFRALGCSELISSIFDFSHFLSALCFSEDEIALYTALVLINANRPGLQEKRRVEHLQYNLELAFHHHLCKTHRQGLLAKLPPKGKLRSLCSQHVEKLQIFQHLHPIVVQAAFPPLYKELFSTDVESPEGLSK
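Stably transfected Drosophila Schneider cells are the test system, with ROR gamma fused to Gal4 and luciferase under UAS control; luminescence is read after 20 hr of 700 uM copper sulfate induction at ambient temperature.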
Giardia killer = Giardia lamblia killing | actives 0.15% (n = 340,000) | activity change, % at 7.66 µM, hits read low | Giardia lamblia trophozoite viability; in the data active = activity change below about -80%; inconclusive = between about -30% and that limit;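 note: parasites exposed to compound for two days anaerobically before the ATP read; % is set by controls: 0 for no effect and ±100 for the full control effect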
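Trophozoite viability was measured as ATP-dependent luminescence, read 15-30 min after reagent addition. Before that, parasites at 100 cells/well were exposed to compounds for 48 h, anaerobically, at 37 deg C.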
MCF10A rerep = inducers of DNA re-replication in MCF 10A breast cells | MCF 10A DNA re-replication, Hoechst nuclear intensity, 48 h | Potency, µM (top dose mostly 46.1 µM), without a hit: top-dose activity, positive = re-replication, usual class: activators | actives 2.9% (n = 350,000) | AID 624296; note: potency is the fitted concentration of half-maximal effect; % of control where 0% means no effect; nearly all actives have a fitted effect of over 50% in size
Starred values were filed as active, the others as inactive; u = inconclusive; x = not tested or not shown; [ ] = dose if it differs, or a comment. Compounds with a hit are over-represented: about 8.3% of the library has one in this group of screens. Unless noted, calls come from the whole dose curve; as a rule, active = well fitted curve in the direction sought with a large enough effect; inconclusive = small, poorly fitted or top-dose-only effect, or another doubt; inactive = no such curve, though single readings can be large; an effect the other way counts as inactive or inconclusive.

SMILES	SW480 rerep	BCR signal inh	Gal4-VP16 FLuc	RORg inh	Giardia killer	MCF10A rerep
CC(C)C[C@H](NC(=O)c1nc[nH]c1C(=O)NCc1ccccc1)C(=O)OC(C)(C)C	8%	u	10µM*	4.5µM*	-12	u
CCN1C(=O)c2cccc3c(S(=O)(=O)Nc4ncccc4C)ccc1c23	-6%	u	-4%	2%	12	-1%
Cc1ccc(Cn2c(CCNC(=O)c3cccc(C)c3)nc3ccccc32)cc1	x	x	x	x	-9	x
NC(=S)NC(=O)/C=C/c1ccccc1	u	u	u	7.9µM*	-18	5%
COc1ccccc1/C=C/C(=O)Oc1cccc2cccnc12	u	u	5.6µM*	3.2µM*	-20	u
CC(=O)NC(CCCNC(=S)NC1CCCCC1)C(=O)O (centres undefined)	-26%	7%	-1%	17%	2	-5%
Cc1cccc(NC(=O)Cn2nc(-c3cccs3)ccc2=O)c1C	-5%	1%	9%	-21%	-9	8%
Cc1ccc(Cn2c(=N)n(CC(O)COc3ccccc3)c3ccccc32)cc1 (centres undefined)	u	u	7.1µM*	5µM*	-19	12%
CC(C)(C)NC(=S)N/N=C/c1cc(Br)c(O)c(Br)c1	-6%	u	u	u	-21	17%
Cc1ccc(C)c(-n2[nH]c3c4c(ccc3c2=O)C(=O)c2ccccc2C4=O)c1	-1%	0%	-23%	6.3µM*	u	18µM*
COc1ccc2[nH]c(C)c(CCN(Cc3cccs3)C(=S)Nc3cccc(F)c3)c2c1	-2%	16%	u	1.6µM*	-8	-5%
O=C(NCc1ccc(OC(F)(F)F)cc1)C1CC(c2cccc(F)c2)=NO1 (centres undefined)	1%	-5%	1%	0%	-19	u
CN(C)/C=C1/Sc2ccccc2C1=O	-8%	u	12%	-9%	-9	11%
CC(C)Cc1cc(C(=O)N2CCC(N3CCC(C(=O)N4CCOCC4)CC3)CC2)n[nH]1	-22%	1%	2%	-1%	24	1%
CCOc1cc(/C=C2\CCCC(C(=O)C(F)(F)F)=C2O)ccc1O	u	u	-21%	u	15	18µM*
Cc1ccc(S(=O)(=O)N2CCC(=O)N([C@H](COCc3ccc(C(F)(F)F)cc3)Cc3ccccc3)CC2)cc1	x	x	6%[40.7 µM]	34%[40.7 µM]	x	x
Cc1cc(=O)n2c3ccccc3n(CC(O)CN3CCN(CCO)CC3)c2c1C#N (centres undefined)	2%	-2%	0%	-19%	-8	-1%
NC(=O)c1ccnc2c(O)cccc12	0%	u	x	x	13	4%
COc1ccc(CN(CCC(c2ccccc2)c2ccc(OC(C)C)cc2)C(=O)CCl)cc1OC (centres undefined)	3.7µM*	u	u	13µM*	-14	4.6µM*
C=CCOC(=O)N[C@H](/C(C(=O)OC)=C(\C)NCc1ccccc1)c1cccc(C(F)(F)F)c1	x	x	6%	3%	x	x
COc1cc(NC(=O)C/C(C)=N/NC(=O)C2CCCCC2)c(OC)cc1Cl	-10%	u	-9%	2%	5	-12%
O=C1CC(c2cccc(Oc3ccccc3)c2)NC(=O)N1 (centres undefined)	-5%	-3%	8%	23%	-3	1%
O=C(N/N=C/c1ccoc1)c1ccccc1	-14%	u	-18%	15%	7	-27%
O=C(c1ccccc1OCc1ccccc1Br)N1CCN(c2ncccn2)CC1	u	u	-1%	24%	10	u
COc1cccc(C2=NOC(C(=O)NCc3cccs3)C2)c1 (centres undefined)	4%	u	4%	15%	-9	5.2µM*
SMILES	SW480 rerep	BCR signal inh	Gal4-VP16 FLuc	RORg inh	Giardia killer	MCF10A rerep
COc1ccccc1CNC(=S)Nc1cc(C)ccc1C	-9%	2%	u	3.2µM*	9	4%
CN(C)C(CNC(=O)Cc1cccc(C(F)(F)F)c1)c1ccco1 (centres undefined)	-12%	4%	-14%	-7%	-2	16%
CC(=O)Nc1ccc(NC(=O)CCCSc2nc3ccccc3s2)cc1	-1%	u	5µM*	7.1µM*	3	-1%
CCc1ccc(Sc2cc(C(=O)NCCCN3CCC(C)CC3)c3ccccc3n2)cc1	x	-8%	x	x	x	x
C#CCOCCOCCOCCNc1nc(N2CCN(C(=O)[C@H](CCC(=O)O)n3cc([C@@H](N)[C@H](C)CC)nn3)CC2)nc(N2CCN(C(=O)[C@H](CCC(=O)O)n3cc([C@@H](N)CCSC)nn3)CC2)n1	-2%	u	x	x	-16	-6%
O=C(CNc1ccccc1Cl)N/N=C1\CCCc2ccccc21	0%	u	-5%	-19%	0	u
CN1C(c2ccc(F)cc2)=CS/C1=C(/C#N)c1nnc(N2CCOCC2)n1-c1ccccc1	-11%	5%	-1%	-20%	-1	24%
Nc1ccccc1N=Nc1ccccc1N	-26%[9.22 µM]	2%	u	10µM*	-14	-32%
O=S(=O)(Nc1cccc(-c2ccc(N3CCCCCC3)nn2)c1)c1ccc(F)cc1	u	-2%	-13%	19%	-19	15µM*
Cn1cc(CN2CCN(c3ccc(Cl)cn3)CC2)c(-c2ccccc2F)n1	-4%	-9%	-14%	13%	1	9%
O=C1c2cc(Cl)ccc2-c2c(O)cc(Cl)cc21	u	x	x	x	-2	13µM*
CC(C)(C)C1CCC(=NNC(=S)Nc2cccnc2)CC1 (centres undefined)	-3%[1.84 µM]	1%	-6%	u	-20	-33%
c1cc(-c2ccncc2)ccn1	0.52µM*	-27%	2%	0%	12	-6%
C/C(=N/NC(=S)Nc1cccc(C)c1)c1cccc([N+](=O)[O-])c1	-8%	u	10µM*	2.8µM*	0	7%
O=C(COc1ccc(S(=O)(=O)NCc2ccccc2)cc1)NCc1cccnc1	7%	4%	3%	3%	-22	0%
N#C/C(=C(/O)CCl)c1nc2ccccc2[nH]1	u	u	10µM*	5µM*	26	u
COc1cccc(NC(=S)N2CCN(c3ccc([N+](=O)[O-])cc3)CC2)c1	-5%	3%	7%	0%	8	-14%
O=C(Nc1ccc(-c2nc3ccccc3o2)cc1)c1ccc(N2CCOCC2)c([N+](=O)[O-])c1	u	5%	10µM*	u	-4	15%
CCOC(=O)N1CCN(Cc2nc3cc(NC(=O)c4ccco4)ccc3n2C)CC1	-7%	6%	-12%	4%	-6	-6%
Fc1ccccc1NC(=S)N(CCN1CCCCC1)Cc1ccco1	5%	5%	17%	u	8	-4%
OCCC1CN(C2CCN(c3ccccc3F)CC2)CCN1Cc1ccccc1 (centres undefined)	-6%	-11%	-5%	7%	u	6%
O=c1c2ccccc2[nH]c(=S)n1CCN1CCN(Cc2ccccc2)CC1	-1%	-1%	u	35µM*	-14	2%
